Screening results from PubChem.
Sampled rows, rich in hits. Any-hit rate of the full collection: about 1.3%.
VACV Venus inh: qHTS for Stage-Specific Inhibitors of Vaccinia Orthopoxvirus: Venus Reporter Primary qHTS | Vaccinia virus Venus reporter expression, fluorescence | Potency, µM (doses to about 36.5 µM), without a hit: at the highest dose activity change, negative = inhibition, actives largely listed as inhibitors | hit rate 0.46% among 330,000; calls by dose curve; tested in A549 cells; also: % is scaled to controls: 0 for no effect and ±100 for the full control effect; nearly all actives have a fitted effect of over 30% in size
AmpC inh detg: qHTS Inhibitors of AmpC Beta-Lactamase (assay with detergent); Potency, µM (titrated, usually from 114 µM), without a hit: at the highest dose activity change, negative = inhibition, most hits filed as inhibitors; AmpC hydrolysis of nitrocefin, absorbance 480 nm, 0.01% Triton; P00811; hit rate 0.041% among 370,000;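 also: 0% = no-compound wells and -100% = no-enzyme wells; nearly all actives have a fitted effect of over 25% in size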
Target sequence (P00811 whole entry, looked up): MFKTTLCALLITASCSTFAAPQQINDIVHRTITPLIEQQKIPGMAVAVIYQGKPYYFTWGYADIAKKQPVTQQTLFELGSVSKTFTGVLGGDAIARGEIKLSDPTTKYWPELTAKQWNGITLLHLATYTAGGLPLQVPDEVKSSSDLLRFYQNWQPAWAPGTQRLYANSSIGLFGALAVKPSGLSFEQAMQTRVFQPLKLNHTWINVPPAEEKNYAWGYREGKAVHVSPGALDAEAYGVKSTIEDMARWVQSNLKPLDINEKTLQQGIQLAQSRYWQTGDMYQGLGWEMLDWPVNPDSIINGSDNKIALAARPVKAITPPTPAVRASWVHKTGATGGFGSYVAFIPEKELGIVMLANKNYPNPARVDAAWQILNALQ
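20 mM phosphate pH 7.0 + 0.01% (detergent screen) or 0.0001% Triton X-100; 5.3 nM AmpC reagent; cpd preinc 15 min RT; nitrocefin (800 uM stock) to start; A480 q20 s × 4 min; Activity was normalised to no-enzyme and no-compound control wells.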
AMA1 RON2 block: qHTS for Inhibitors of AMA1-RON; Towards Development of Antimalarial Drug Lead: Primary Screen. Plasmodium falciparum AMA1 (3D7) - RON2 peptide interaction. hit rate 0.2% among 360,000. Potency, µM (highest dose often 58.2 µM), for the others: top-dose activity change, negative = inhibition, actives largely listed as inhibitors. AlphaScreen AMA1-biotinylated RON2 peptide binding. AID 720542, 2013;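 also: 0% = vehicle wells and -100% = peptide control; nearly all actives have a fitted effect of over 45% in size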
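AMA1 (3D7) with his tag at 25 nM final met compounds first, then biotinylated RON2 peptide at 25 nM; detection used donor plus acceptor beads, 10 µg/mL apiece, read by AlphaScreen after 30 min at room temperature.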
Vaccinia mCherry: qHTS for Stage-Specific Inhibitors of Vaccinia Orthopoxvirus: mCherry Reporter Primary qHTS. Vaccinia virus mCherry reporter infection, fluorescence. hit rate 0.63% among 310,000. Potency, µM (top dose mostly 36.5 µM), inactives show top-dose activity change, negative = inhibition, hits mostly inhibitors; calls by dose curve; tested in A549 cells; also: % is scaled to controls: 0 for no effect and ±100 for the full control effect; nearly all actives have a fitted effect of over 35% in size
SARS PLpro yeast: qHTS of Yeast-based Assay for SARS-CoV PLP | Potency, µM (highest dose often 32.9 µM), without a hit: top-dose activity, positive = growth rescue, usual class: activators | hit rate 0.19% among 330,000 | S. cerevisiae expressing SARS-CoV PLpro, growth rescue; calls by dose curve; also: 0% is about no effect; nearly all actives have a fitted effect of over 55% in size
AmpC inh no detg: qHTS Inhibitors of AmpC Beta-Lactamase (assay without detergent); P00811; AmpC nitrocefin hydrolysis, absorbance 480 nm, 0.0001% Triton; Potency, µM (doses to about 57.1 µM), for the others: top-dose activity change, negative = inhibition, hits mostly inhibitors; hit rate 0.52% among 330,000;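 also: plate controls were no compound for no effect and no enzyme for full effect; nearly all actives have a fitted effect of over 20% in size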
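20 mM phosphate pH 7.0 + 0.01% (detergent screen) or 0.0001% Triton X-100; 5.3 nM AmpC reagent; cpd preinc 15 min RT; nitrocefin (800 uM stock) to start; A480 q20 s × 4 min; Activity was normalised to no-enzyme and no-compound control wells.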
* hit, by the source's call; i = inactive; ? = inconclusive; · = not tested or not shown; [ ] = remark or other dose. Unless noted, calls follow the shape of the dose curve; as a rule, active = well fitted curve in the direction sought with a large enough effect; inconclusive = small, poorly fitted or top-dose-only effect, or another doubt; inactive = no such curve, though single readings can be large; an effect the other way counts as inactive or inconclusive. Potency is read from the fitted curve at half-maximal effect.

SMILES	VACV Venus inh	AmpC inh detg	AMA1 RON2 block	Vaccinia mCherry	SARS PLpro yeast	AmpC inh no detg
C[C@@H]1O[C@@H](O[C@@H]2C=C3CCC4C(CC[C@]5(C)[C@@H](c6ccc(=O)oc6)CC[C@]45O)[C@@]3(C)CC2)[C@H](O)[C@H](O)[C@H]1O (stereo not given in full)	0.63µM*	?	19%	?	·	109%
NC(=O)c1ccsc1NC(=O)CSc1nnc(Nc2ccccc2)s1	·	2%	29%	·	2%	14µM*
Cc1ccc(-n2nnnc2SCC(=O)Nc2sc(C)c(C)c2C#N)cc1C	-13%	-2%	4%	-13%	?	0.32µM*
Cc1ccc(C(=O)N/C(=C/c2ccc(-c3ccc([N+](=O)[O-])cc3)o2)C(=O)NCCCN(C)C)cc1	11µM*	·	-9%	?	·	·
COc1cccc(C(=O)N(Cc2cc3ccc(C)cc3nc2N(C)C)C2CC2)c1OC	-4%	·	·	-16%	·	·
Cc1cc(N/N=C/c2ccc(O)cc2O)nc(-c2ccccc2O)n1	6.3µM*	-10%	110%	2.8µM*	8%	?
O=[N+]([O-])c1ccc(O)c2ncccc12	?	-2%	-57%	10µM*	-17%	69%
CN(Cc1ccc(N(C)C)cc1)C(=O)c1cc2ccccc2o1	-8%	-9%	14µM*	-7%	-19%	5%
O=C(CCN1Cc2ccccc2OC(c2ccccc2F)C1)N1CCC(N2CCCC(O)C2)CC1 (stereo not given)	-11%	·	·	-9%	·	·
Cc1ccc(-c2cc(C(=O)Nc3ccc(S(=O)(=O)Nc4cc(C)on4)cc3)c3ccccc3n2)c(C)c1	-16%	?	-7%	·	7%	10µM*
CCCSc1nc2c(cnn2-c2ccc(C)cc2)c(=O)[nH]1	28µM*	-11%	5%	?	1%	-28%
COc1cc(-c2ccc3c(=O)c4ccccc4sc3c2)cc(OC)c1OC	14µM*	·	0%	-33%	6%	-18%
CCCC1(CCC)C(=O)NC(=Nc2ccccc2)NC1=O	0%	-2%	-4%	i	-17%	-35%
CC1CN(c2ccc([N+](=O)[O-])c(NCCOc3ccccc3)c2)CCN1 (stereo not given)	11µM*	8%	-28%	?	0%	7%
CC(=O)NC(c1ccccc1)c1cc(Cl)c2cccnc2c1O (stereo not given)	?	-6%	0%	?	?	-7%
COc1cc2nc(N3CCNCC3)nc(N)c2cc1OC	·	?	?	·	-2%	-50%
Cc1cc(C(=O)NCC2CCC3(CCN(Cc4ccc(F)cc4)CC3)O2)n(C)n1 (stereo not given)	-3%	·	·	-6%	·	·
COc1ccc(CN2CCCC(c3nc(-c4ccncc4)ncc3-c3ccccc3C)C2)c(OC)c1 (stereo not given)	-20%	·	·	-30%	·	·
Cc1ccc(C(=O)Nc2ccc3c(c2)OCO3)o1	2%	-14%	1%	-4%	-10%	-7%
CCOC(=O)N1CCC(c2cc(=O)n3[nH]c(C)c(-c4ccc(F)cc4)c3n2)CC1	?	?	128%	?	-4%	25µM*
CCC(=O)Nc1cccc(-c2nc3ncccc3o2)c1C	·	1%	0%	·	-2%	-12%
C[C@@H]1CN(Cc2ccc3c(c2)CN(C(=O)CCc2nc4ccc(F)cc4[nH]2)CCO3)C[C@H](C)O1	6%	·	·	-8%	·	·
O=C1CCCC2=C1C(c1ccccc1)C1C(=O)c3ccccc3C1=N2 (stereo not given)	?	1%	?	?	29%	-45%
Cc1c(-c2ccncc2)oc2ccc(Br)cc2c1=O	·	2%	·	·	-1%	-9%
